In PubChem BioAssay (NCATS):
Where “and” joins values, the source holds several entries; their conditions need not be identical. Equal values may be shown once. Results filed as inconclusive are left out. More than one record can exist for a structure, and the calls need not agree. Calls of active or inactive are those of the source. Calls follow the shape of the dose curve; as a rule, active = well fitted cell-killing curve with a large enough effect; inconclusive = small, poorly fitted or top-dose-only effect, or effect the other way; inactive = no such curve, though single readings can be large or run the other way.

Assay: Viability qHTS for spleen associated tyrosine kinase inhibitor (SYKi) drug resistant MV4-11 cells (AID 1963824); also: nearly all actives have a fitted effect of over 35% in size
Settings: SYKi-resistant MV4-11 viability, CellTiter-Glo, 72 h; series mostly up to 45 µM; viability, % of control: at the top concentration
Method in brief: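 CellTiter-Glo luminescence, read 10 min after reagent addition, reports viability after a 72 hr compound exposure. Cells are an MV4-11 line made resistant to SYK inhibition, seeded at 500 per well onto compound-containing plates.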
Potency is read from the fitted curve at half-maximal effect.

Row | SMILES | Potency | viability, % of control
1 | Oc1ccc(-c2nc(-c3ccc(F)cc3)c(-c3ccncc3)[nH]2)cc1 | 8.33 µM (active) | 
2 | Cc1c(C(=O)Nc2ccc(N3C[C@@H](C)O[C@@H](C)C3)nc2)cccc1-c1ccc(OC(F)(F)F)cc1 | inactive and 7.42 µM (active) | 
3 | CC(C)NCC(O)c1ccc(NS(C)(=O)=O)cc1 (stereo not drawn) |  | 102% (inactive)
4 | COc1ccc(C2CNC(=O)C2)cc1OC1CCCC1 (stereo not drawn) |  | 73.7% (inactive)
5 | CC(C)Nc1cc(-c2c[nH]c(C(=O)N[C@H](CO)c3cccc(Cl)c3)c2)c(Cl)cn1 | 1.64 µM (active) and 2.63 µM (active) | 
6 | Cc1cccc(-c2[nH]c(C(C)(C)C)nc2-c2ccc3nccnc3c2)n1 | 18.6 µM (active) and 1.3 µM (active) | 
7 | CCn1c(-c2nonc2N)nc2cncc(CNC3CCNCC3)c21 | 7.31 µM (active) and 5.25 µM (active) | 
8 | Cc1ncc([N+](=O)[O-])n1CCO |  | 76.7% (inactive)
9 | C#Cc1cccc(Nc2ncnc3cc(OCCOC)c(OCCOC)cc23)c1 | 6.68 µM (active) and 2.31 µM (active) | 
10 | C=C(C)[C@@H]1CC[C@]2(C)CC[C@]3(C)[C@H](CC[C@@H]4[C@@]5(C)CC[C@H](O)C(C)(C)[C@H]5CC[C@]43C)[C@@H]12 |  | 89.3% (inactive)
11 | C[Se]CCC(N)C(=O)O (stereo not drawn) |  | 66.6% [at 91.9 µM] (inactive)
12 | C=CC(=O)Nc1cccc(Oc2nc(Nc3ccc(N4CCN(C)CC4)cc3OC)ncc2Cl)c1 | 2.06 µM (active) and 2.95 µM (active) | 
13 | COc1ccc2c(c1)c(CC(=O)OCC(=O)O)c(C)n2C(=O)c1ccc(Cl)cc1 |  | 87.6% (inactive)
